Compounds with a hit are over-represented: about 5.1% of the library has one in this group of screens.
CRFBP-R2 agonist – CRF-BP/CRF-R2 complex agonism | HEK293 CRF-R2/CRF-BP, calcium dye fluorescence (FLIPR); percent of saturating CRF peptide response | activation, % at 13.2 µM | 350,000 tested, 0.46% active | AID 588473;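 active = activation of at least 50%, plus an integration ratio under a set limit after plate pattern correction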
MPTP block – inhibitors of mitochondrial permeability transition pore | isolated mouse mitochondria, Ca2+ swelling absorbance, 30 min | inhibition, % at 10 µM | 360,000 tested, 1.4% active | AID 602449;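 active = inhibition of 50% or more, scaled per plate between neutral and stimulator controls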
CRFR2-BP antag – CRF-BP/CRF-R2 complex antagonism; HEK293 CRF-R2/CRF-BP, CRF-induced calcium fluorescence; inhibition, % at 11.8 µM; 350,000 tested, 0.59% active;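 active = inhibition of the ligand-induced calcium signal above about 50% at the single tested concentration, limit read from the data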
ANO1 activ – activators or potentiators of mouse TMEM16A chloride channel | Q8BHY3 | HEK293 TMEM16A/YFP-H148Q/I152L, iodide quench fluorescence; active compounds read low | B-score at 10 µM | 340,000 tested, 0.3% active | AID 623877;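 active = fluorescence-ratio B-score plate-corrected deviation score at least 3 library SD below zero, with starting fluorescence score within 5 deviations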;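 also: channel opened by trigger with iodide after compound preincubation; score built on the fluorescence ratio of max minus min over baseline; more negative score means more quench and so TMEM16A activation or potentiation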
Target sequence (Q8BHY3 whole entry, looked up): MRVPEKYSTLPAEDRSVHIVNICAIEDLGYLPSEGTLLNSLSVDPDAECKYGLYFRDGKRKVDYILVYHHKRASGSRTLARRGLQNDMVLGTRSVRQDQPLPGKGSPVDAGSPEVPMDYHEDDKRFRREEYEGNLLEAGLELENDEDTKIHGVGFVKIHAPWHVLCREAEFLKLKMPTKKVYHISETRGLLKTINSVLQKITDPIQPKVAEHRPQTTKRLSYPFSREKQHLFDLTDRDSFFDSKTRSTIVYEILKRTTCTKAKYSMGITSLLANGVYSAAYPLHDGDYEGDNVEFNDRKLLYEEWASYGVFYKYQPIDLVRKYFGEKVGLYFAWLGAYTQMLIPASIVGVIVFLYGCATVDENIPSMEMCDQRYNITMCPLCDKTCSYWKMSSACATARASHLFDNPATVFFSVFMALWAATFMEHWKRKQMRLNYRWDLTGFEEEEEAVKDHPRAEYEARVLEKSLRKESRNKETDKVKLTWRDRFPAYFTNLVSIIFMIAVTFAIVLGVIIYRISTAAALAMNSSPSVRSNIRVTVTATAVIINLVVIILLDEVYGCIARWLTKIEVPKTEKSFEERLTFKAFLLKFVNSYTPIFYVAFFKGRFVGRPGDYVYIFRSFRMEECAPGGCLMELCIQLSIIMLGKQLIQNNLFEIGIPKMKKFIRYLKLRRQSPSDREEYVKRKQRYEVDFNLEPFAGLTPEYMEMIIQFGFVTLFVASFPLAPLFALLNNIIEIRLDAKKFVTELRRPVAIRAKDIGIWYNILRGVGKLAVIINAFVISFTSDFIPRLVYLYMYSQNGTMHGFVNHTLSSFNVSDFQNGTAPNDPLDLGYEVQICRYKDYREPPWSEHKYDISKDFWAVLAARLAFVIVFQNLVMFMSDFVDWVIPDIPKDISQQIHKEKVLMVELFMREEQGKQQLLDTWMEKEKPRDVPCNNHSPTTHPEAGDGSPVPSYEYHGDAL
ANO1 block – blocks the mouse calcium-activated chloride channel TMEM16A; 310,000 tested, 1.2% active; Q8BHY3; HEK293 TMEM16A/YFP iodide influx fluorescence, ionomycin; normalized B-score (activity score, 25-100; higher = stronger inhibition) at 10 µM;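 active = ratio plate-corrected score three or more library SD toward inhibition, starting fluorescence score within five deviations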;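 also: score derived from kinetic fluorescence span divided by baseline fluorescence per well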
GRIN3A LBD mod – NR3A (human) ligand-binding domain modulation. NR3A LBD differential scanning fluorimetry, Tm shift; 0% = protein alone, 100% = glycine-bound protein. 340,000 tested, 2.5% active. Tm shift relative to glycine control, % at 25 µM. AID 1259313;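 active = melting temperature shift of at least 10% of the positive control shift, at one fixed dose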
Of the large screens only hits and unclear results are named; the others gave an inactive call.

Nc1cc(-c2ccc(OC(F)(F)F)cc2)nn1-c1ccc(Cl)c(Cl)c1	GRIN3A LBD mod 24.1
CCn1c(COc2cccc3ccccc23)nnc1SCC(=O)OC1CCCCC1	ANO1 block 100
C[C@H](NC(=O)c1[nH]cnc1C(=O)Nc1ccc(CNC(=O)OC(C)(C)C)cc1)C(=O)OCc1ccccc1	ANO1 block 100
COc1ccc(OC)c(S(=O)(=O)NCc2ccccn2)c1	none
CC1CCN(S(=O)(=O)c2cc(C(=O)NC3(C)CCS(=O)(=O)C3)ccc2Br)CC1 (stereo not drawn)	none (no result: ANO1 block)
COc1cccc(NC(=O)CN(C)C(=O)/C=C/c2cn(-c3ccccc3)nc2-c2ccc(C)cc2)c1	GRIN3A LBD mod 17
CCOc1cc(/C=N/NC(=O)c2nnn(-c3nonc3N)c2C)ccc1OCc1ccc(F)cc1	GRIN3A LBD mod 15.4
COc1ccc(CCN2CCCn3c2nc2c3c(=O)n(CC(C)C)c(=O)n2C)cc1OC	none
CCc1ccc(-c2cc(N)n(-c3ccccc3)n2)cc1	none (no result: ANO1 block)
NS(=O)(=O)c1ccc(NC(=O)Nc2ccc(C(F)(F)F)cc2)cc1	GRIN3A LBD mod 19.6
N#C/C(C(=O)Oc1ccccc1)=C1\C=Cc2ccccc2N1	GRIN3A LBD mod 20.1
COc1ccc(Nc2cc(C)c3cc([N+](=O)[O-])ccc3n2)cc1	GRIN3A LBD mod 27.9
Cc1csc(=O)n1CC(=O)Nc1nc2ccccc2s1	none (no result: ANO1 block)
CC(C)N1C(=O)c2ccccc2C1C(=O)NC1CCCCCC1 (stereo not drawn)	none
CC(C)CN1C(=O)c2ccc(NC(=O)c3cccs3)cc2C1=O	none
Cc1cc(C)n2c(SC(C)C(=O)NC3(C#N)CCCCC3)nnc2n1 (stereo not drawn)	none (no result: ANO1 block)
Cc1ccc([N+](=O)[O-])cc1NC(=O)c1c(-c2ccccc2)noc1C	GRIN3A LBD mod 13
Cc1nc2ccccc2c(=O)n1/N=C/c1ccccc1OC(F)F	none
O=C(NCc1ccccc1)C1C(c2ccc3c(c2)OCO3)=Nc2ccccc2N1C(=O)c1cccc2ccccc12 (stereo not drawn)	none (no result: CRFBP-R2 agonist, CRFR2-BP antag, ANO1 activ, ANO1 block, GRIN3A LBD mod)
Cc1ccc(S(=O)(=O)Cc2ccc(C(=O)N3CCN(c4ccccn4)CC3)o2)cc1	none
O=C(/C=C/c1cccs1)Nc1nc(-c2ccccc2)cs1	GRIN3A LBD mod 17.3
CN(C)c1ccc(C(=O)Nc2nc3c(s2)CCCC3)cc1	none
CCOC(=O)C1=C(CSc2nc(-c3ccccc3)ccc2C#N)OC(N)=C(C#N)C1c1cccnc1 (stereo not drawn)	none
Cc1cc(C)c(-c2cc(NC(=O)COC(=O)c3ccc(NC(=O)CC#N)cc3)n(-c3ccccc3)n2)cc1C	GRIN3A LBD mod 27.2
O=C(c1ccc(CS(=O)(=O)c2ccc(Br)cc2)o1)N1CCN(c2ccccn2)CC1	ANO1 activ -7.8
Cc1cccc2[nH]c(-c3ccc(NC(=O)c4ccco4)cc3)nc12	GRIN3A LBD mod 31
CCNC(=O)C1(C)CCCN(C(=O)c2sccc2C)C1 (stereo not drawn)	none (no result: CRFBP-R2 agonist, CRFR2-BP antag, ANO1 activ, ANO1 block, GRIN3A LBD mod)
COC(=O)[C@@]1(C)[C@H]2C(=O)N(Cc3ccccc3)C(=O)[C@H]2[C@H]2CN=C(SCC(=O)c3ccccc3)N21	none (no result: ANO1 activ, ANO1 block)
CN(C(=O)c1ccc(NC(=O)Cc2ccc([N+](=O)[O-])cc2)cc1)C1CCCC1	none (no result: ANO1 block)
C/C(=N\Nc1nc2c(s1)CCCC2)c1ccc(Cl)cc1	ANO1 activ -11
COc1ccc(S(=O)(=O)NCc2cccnc2)cc1C(=O)Nc1ccccc1	none
O=C(Nc1cc(Cl)ccc1Cl)N1CCCC1	none
Cc1ccc(CCNC(=O)C2CCC(CNc3c(N4CCCC4)c(=O)c3=O)CC2)cc1 (stereo not drawn)	GRIN3A LBD mod 17
Cc1ccc(/C=N/NC(=O)c2nnn(-c3nonc3N)c2CSc2ccccc2)cc1	GRIN3A LBD mod 40
Cc1ccc(C#N)c(SCc2ccccc2F)n1	none
COC(=O)c1ccc(NC(=O)Nc2ccc3c(c2)nc(C)n3C)cc1	GRIN3A LBD mod 25.0
CN(CC(=O)Nc1cccc(F)c1)C(=O)c1cn(-c2ccccc2)nc1-c1ccc(Cl)cc1	GRIN3A LBD mod 27.1 (no result: ANO1 block)
CC1(C)C(=O)OC(c2cccn2-c2ccc([N+](=O)[O-])cc2)C(C)(C)C1=O (stereo not drawn)	none
Cc1ccc(OCCC(=O)O)cc1	CRFR2-BP antag 85
C=CCNC(=O)/C(C#N)=C/c1ccccc1OCc1ccc(C(=O)OC)cc1	GRIN3A LBD mod 33.7
COc1ccc(CCNC(=O)c2cccn2C)cc1	CRFR2-BP antag 54.8
CC(=O)Nc1ccc(S(=O)(=O)Nc2nc3ccccc3s2)cc1	none
O=C1CC2CC1C(C(=O)O)C2C(=O)O (stereo not drawn)	none (no result: ANO1 block)
Nc1ccc(S(=O)(=O)NC2(C(F)(F)F)NC(=O)N(c3ccc(F)cc3)C2=O)cc1 (stereo not drawn)	none
CC1(C(=O)Nc2cccc(OC(F)(F)F)c2)Cc2c(-c3ccc4c(c3)OCO4)ccnc2O1 (stereo not drawn)	none (no result: CRFBP-R2 agonist, CRFR2-BP antag, ANO1 activ, ANO1 block, GRIN3A LBD mod)
CCOc1ccc(S(=O)(=O)NCCC(=O)NCCOc2ccccc2)cc1	GRIN3A LBD mod 65
COc1cc2sc3cc(NCCCN4CCOCC4)ccc3c(=O)c2cc1OC	none (no result: ANO1 block)
CCC(=O)Oc1ccc(C(CC)C(CC)c2ccc(OC(=O)CC)cc2)cc1 (stereo not drawn)	ANO1 block 100
O=C1NC(=Nc2ccccc2Cl)S/C1=C\c1cccc([N+](=O)[O-])c1	ANO1 block 25
CC(/C=N/NC(=O)c1cccc(F)c1)=C\c1ccccc1	none
CCCN(CCC)C(=O)C1CCCN1S(=O)(=O)c1cccc2nsnc12 (stereo not drawn)	none
O=C(Nc1ccc(Oc2ccc3c(c2)C(=O)N(c2ccc(O)cc2)C3=O)cc1)c1cccs1	GRIN3A LBD mod 16.4
CC(=O)c1c(C)[nH]c(C(=O)CN2C(=O)NC3(CCCCC3C)C2=O)c1C (stereo not drawn)	none (no result: ANO1 block)
N#Cc1ccccc1S(=O)(=O)N1CCN(S(=O)(=O)c2ccc(Br)c(C(=O)O)c2)CC1	none
Cc1ccc(SCc2c(C(=O)N/N=C/c3ccccc3)nnn2-c2nonc2N)cc1	GRIN3A LBD mod 33
COc1ccc(CCNC(=O)c2cccs2)cc1	GRIN3A LBD mod 30.9
CN(C)NC(=S)Nc1ccc2nc(-c3ccccn3)c(-c3ccccn3)nc2c1	CRFBP-R2 agonist 59.0
O=C(NNC(=O)c1ccccc1Br)c1cnccn1	none (no result: ANO1 block)
CSc1ccccc1NC(=O)C1(C)CCN1C(=O)CCC1CCCC1 (stereo not drawn)	none (no result: CRFBP-R2 agonist, CRFR2-BP antag, ANO1 activ, ANO1 block, GRIN3A LBD mod)
Cc1cc([N+](=O)[O-])c2ccccc2c1NS(=O)(=O)c1ccccc1	CRFR2-BP antag 119 (no result: ANO1 block)
COc1ccc(/C=C/c2n[nH]c(=O)c(C#N)c2C)cc1	none
COc1ccccc1NS(=O)(=O)c1ccc(NC(=O)N2CCCCC2)cc1	GRIN3A LBD mod 12.6
COc1ccc(C2CC(c3ccc(Br)cc3)=NN2C(=S)Nc2ccccc2)cc1 (stereo not drawn)	GRIN3A LBD mod 11.3
COc1ccc2nc(NC(=O)CSc3nc4ccccc4o3)sc2c1	GRIN3A LBD mod 14.9
Cc1oc(C(C)(C)C)cc1-c1cc(NC(=O)c2ccc([N+](=O)[O-])cc2)n[nH]1	GRIN3A LBD mod 14.6

High-throughput results from PubChem.
